Assay [1] in a line: Human pregnane X receptor (PXR) small molecule agonists, qHTS cell viability counter screen (AID 1346977). Further: nearly all actives have a fitted effect of over 50% in size. The gist of the method: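 PXR-Luc HepG2 cells (2,000/well, 5% charcoal-stripped FBS) preincubated 5 hr, then exposed to compounds 24 hr at 37 C. Viability read in the same wells by CellTiter-Fluor fluorescence, reagent added at 23 hr, 1 hr incubation.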
Background: qHTS replaces the single test concentration by a dilution series.

Assay [2] is described as follows: Caspase-3/7 induction in HepG2 cells by small molecules, qHTS assay (AID 1346978). Further: nearly all actives have a fitted effect of over 15% in size. The procedure, abridged: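 Wild-type HepG2 cells, 2,000/well, settled 5 hr at 37 C and 5% CO2, then compound-treated for 17 hr; caspase-3/7 activity read by luminescent Caspase-Glo 3/7 after 30 min at room temperature.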
Assay [3] in a line: Caspase-3/7 induction in CHO-K1 cells by small molecules, qHTS cell viability counter screen (AID 1346979). Further: nearly all actives have a fitted effect of over 35% in size. Further: potency means the concentration at half of the fitted maximal effect. The gist of the method: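 Wild-type CHO-K1 cells (1,500/well) treated with compound after 5 h plating; after 16 h at 37C, viability read as CellTiter-Fluor fluorescence following 1 h reagent incubation, in the same wells as the caspase read.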
The nature of assay [4]: Caspase-3/7 induction in CHO-K1 cells by small molecules, qHTS assay (AID 1346980). Further: nearly all actives have a fitted effect of over 15% in size. The gist of the method: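 Wild-type CHO-K1 cells exposed to compounds for 17hr at 37 C, 5% CO2. Caspase-3/7 activity then measured by Caspase-Glo 3/7 luminescence after 30min at room temperature.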
The nature of assay [5]: Caspase-3/7 induction in HepG2 cells by small molecules, qHTS cell viability counter screen (AID 1346981). Further: series mostly up to about 92 µM; nearly all actives have a fitted effect of over 30% in size. The procedure, abridged: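 Treatment of HepG2 cells with DMSO-delivered compounds ran 16 hr at 37 C following a 5-hr pre-incubation of 2,000 cells/well. CellTiter-Fluor fluorescence, read after 1 hr, served as the viability measure in a qHTS format.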
The target in assay [6] is Nuclear receptor subfamily 1 group I member 2 (Homo sapiens) (UniProt O75469). Kind of assay: Human pregnane X receptor (PXR) small molecule agonists, qHTS assay (AID 1346982). Further: nearly all actives have a fitted effect of over 35% in size. Further: potency means the concentration at half of the fitted maximal effect. The procedure, abridged: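 Stable HepG2 line reporting PXR-mediated CYP3A4 expression via luciferase. Treatment: 24 hr with compounds in DMSO at 37 C. Detection: ONE-Glo luminescence.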
Assay [7] addresses Cytochrome P450 2C19 (Homo sapiens) (UniProt P33261). Description: Cytochrome P450 Family 2 Subfamily C Member 19 (CYP2C19) small molecule antagonists: luciferase reporter qHTS assay (AID 1671197). Further: nearly all actives have a fitted effect of over 65% in size. Further: potency means the concentration at half of the fitted maximal effect. The procedure, abridged:
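Inhibition of CYP2C19 was scored from loss of luminescence in a P450-Glo proluciferin substrate assay, NADPH-started and run 1 h at 37C, with ketoconazole as positive control.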
In general terms: In a reporter assay the amount or activity of a reporter protein is the signal.

The target in assay [8] is Cytochrome P450 2C9 (Homo sapiens) (UniProt P11712). Kind of assay: Cytochrome P450 Family 2 Subfamily C Member 9 (CYP2C9) small molecule antagonists: luciferase reporter qHTS assay (AID 1671198). Further: nearly all actives have a fitted effect of over 50% in size. Further: potency means the concentration at half of the fitted maximal effect. The gist of the method:
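P450-Glo proluciferin substrate with CYP2C9 enzyme; 10 min RT preincubation, then NADPH regeneration 1 h at 37C; luciferin detection reagent 20 min RT, luminescence in relative luminescence units.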

Assay [9] has as its target Cytochrome P450 1A2 (Homo sapiens) (UniProt P05177). Description: Cytochrome P450 Family 1 Subfamily A Member 2 (CYP1A2) small molecule antagonists: luciferase reporter qHTS assay (AID 1671199). Further: nearly all actives have a fitted effect of over 50% in size. Further: potency means the concentration at half of the fitted maximal effect. The gist of the method:
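Read-out is luminescence from luciferin detection reagent (20 min) proportional to CYP1A2 activity; compounds in DMSO preincubated 10 min with enzyme and proluciferin substrate, then NADPH regeneration solution, 1 h, room temperature.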

Assay [10] concerns the target Voltage-gated inwardly rectifying potassium channel KCNH2 (Homo sapiens) (UniProt Q12809). Kind of assay: Human Ether-a-go-go-Related Gene (hERG) channel small molecule antagonists: fluorescence cell-based qHTS assay (AID 1671200).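 Further: hERG-expressing U2OS cells given a thallium stimulus after FluxOR II dye loading; series mostly up to about 77 µM; nearly all actives have a fitted effect of over 50% in size.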 The gist of the method: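 hERG-U2OS cells plated overnight at 37 C, loaded with FluxOR II dye 1 h at RT in dark; after 10 min, thallium stimulus added. Fluorescence (480/540 nm) read kinetically for 2 min at 1 s intervals.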

Assay [11] has as its target Cytochrome P450 3A4 (Homo sapiens) (UniProt P08684). Kind of assay: Cytochrome P450 Family 3 Subfamily A Member 4 (CYP3A4) small molecule antagonists: luciferase reporter qHTS assay (AID 1671201). Further: nearly all actives have a fitted effect of over 50% in size. Further: potency means the concentration at half of the fitted maximal effect. The procedure, abridged: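 P450-Glo CYP3A4 luminescent assay: compounds preincubated 10 min at room temperature with enzyme and proluciferin substrate, NADPH regeneration added, 1 h room-temperature reaction, stopped with luciferin detection reagent; luminescence read after 20 min. Ketoconazole positive control.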

The target in assay [12] is Cytochrome P450 2D6 (Homo sapiens) (UniProt P10635). Description: Cytochrome P450 Family 2 Subfamily D Member 6 (CYP2D6) small molecule antagonists: luciferase reporter qHTS assay (AID 1671196). The gist of the method: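 Chemicals tested for interference with CYP2D6 activity; proluciferin substrate, NADPH regeneration, 1 h at room temperature, luminescent detection.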

A number with no mark means an inactive call. Records with an inconclusive call do not appear. Calls of active or inactive are those of the source. The call rests on the fitted dose curve; in most records, active means well fitted curve in the direction sought with a large enough effect in the repeat runs; inconclusive means weak or mixed curves; inactive means no such curve, though single readings can be large; an effect the other way counts as inactive or inconclusive.

Chain of Voltage-gated inwardly rectifying potassium channel KCNH2 (Homo sapiens) (Q12809 whole entry, looked up): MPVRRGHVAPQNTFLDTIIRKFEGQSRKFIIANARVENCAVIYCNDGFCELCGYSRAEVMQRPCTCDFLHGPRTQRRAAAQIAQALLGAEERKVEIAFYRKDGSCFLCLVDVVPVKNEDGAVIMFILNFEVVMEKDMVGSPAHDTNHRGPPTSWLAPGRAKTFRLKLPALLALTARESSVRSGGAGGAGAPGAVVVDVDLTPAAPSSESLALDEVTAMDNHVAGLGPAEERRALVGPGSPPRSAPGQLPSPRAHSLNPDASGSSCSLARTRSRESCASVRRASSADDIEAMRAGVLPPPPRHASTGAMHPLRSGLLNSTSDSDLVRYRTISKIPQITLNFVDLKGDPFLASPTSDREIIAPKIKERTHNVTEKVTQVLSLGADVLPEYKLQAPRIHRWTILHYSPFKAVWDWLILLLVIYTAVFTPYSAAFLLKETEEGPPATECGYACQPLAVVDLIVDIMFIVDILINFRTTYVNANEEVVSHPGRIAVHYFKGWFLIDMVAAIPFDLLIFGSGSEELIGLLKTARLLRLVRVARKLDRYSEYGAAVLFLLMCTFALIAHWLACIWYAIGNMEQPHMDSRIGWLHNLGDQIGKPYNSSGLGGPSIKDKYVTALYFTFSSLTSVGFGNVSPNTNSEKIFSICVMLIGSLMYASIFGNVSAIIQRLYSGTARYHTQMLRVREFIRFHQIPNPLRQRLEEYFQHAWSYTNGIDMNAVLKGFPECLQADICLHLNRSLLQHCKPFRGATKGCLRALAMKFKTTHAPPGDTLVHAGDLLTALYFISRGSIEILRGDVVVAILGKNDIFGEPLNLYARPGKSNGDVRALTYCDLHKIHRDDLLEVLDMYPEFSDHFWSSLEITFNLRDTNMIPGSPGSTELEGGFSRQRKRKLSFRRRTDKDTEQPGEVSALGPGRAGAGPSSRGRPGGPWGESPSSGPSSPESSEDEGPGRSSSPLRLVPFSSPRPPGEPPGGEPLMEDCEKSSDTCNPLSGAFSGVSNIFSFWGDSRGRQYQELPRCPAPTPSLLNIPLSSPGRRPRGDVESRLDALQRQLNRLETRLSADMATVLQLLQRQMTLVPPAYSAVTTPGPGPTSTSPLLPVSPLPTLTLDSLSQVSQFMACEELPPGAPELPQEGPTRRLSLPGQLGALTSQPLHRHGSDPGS
Chain of Cytochrome P450 2D6 (Homo sapiens) (P10635 whole entry, looked up): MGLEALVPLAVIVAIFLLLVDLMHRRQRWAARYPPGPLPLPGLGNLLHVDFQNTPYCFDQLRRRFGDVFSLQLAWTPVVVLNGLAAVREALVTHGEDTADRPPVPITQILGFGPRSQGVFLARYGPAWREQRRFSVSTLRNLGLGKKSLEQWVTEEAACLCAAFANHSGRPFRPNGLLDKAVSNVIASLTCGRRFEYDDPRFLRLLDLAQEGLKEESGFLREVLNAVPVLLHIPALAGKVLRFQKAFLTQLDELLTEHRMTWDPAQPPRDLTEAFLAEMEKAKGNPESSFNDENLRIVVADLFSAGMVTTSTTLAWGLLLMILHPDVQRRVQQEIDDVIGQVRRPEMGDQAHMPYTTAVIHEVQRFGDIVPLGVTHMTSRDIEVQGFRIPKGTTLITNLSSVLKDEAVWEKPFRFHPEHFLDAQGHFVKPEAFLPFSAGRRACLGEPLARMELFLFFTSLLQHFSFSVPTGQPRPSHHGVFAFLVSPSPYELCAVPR
Chain of Cytochrome P450 2C9 (Homo sapiens) (P11712 whole entry, looked up): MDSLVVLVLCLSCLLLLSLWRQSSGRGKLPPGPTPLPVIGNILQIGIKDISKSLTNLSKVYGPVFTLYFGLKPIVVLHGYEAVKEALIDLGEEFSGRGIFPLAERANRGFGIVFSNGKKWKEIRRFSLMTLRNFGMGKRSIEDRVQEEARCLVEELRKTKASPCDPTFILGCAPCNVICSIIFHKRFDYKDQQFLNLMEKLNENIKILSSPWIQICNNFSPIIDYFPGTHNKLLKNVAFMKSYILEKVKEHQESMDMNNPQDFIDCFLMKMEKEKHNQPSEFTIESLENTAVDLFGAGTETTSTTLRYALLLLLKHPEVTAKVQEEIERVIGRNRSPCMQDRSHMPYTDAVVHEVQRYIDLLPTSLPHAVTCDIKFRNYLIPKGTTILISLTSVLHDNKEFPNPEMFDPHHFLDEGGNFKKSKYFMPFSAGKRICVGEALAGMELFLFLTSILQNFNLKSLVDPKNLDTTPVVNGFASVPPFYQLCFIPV
Chain of Cytochrome P450 3A4 (Homo sapiens) (P08684 whole entry, looked up): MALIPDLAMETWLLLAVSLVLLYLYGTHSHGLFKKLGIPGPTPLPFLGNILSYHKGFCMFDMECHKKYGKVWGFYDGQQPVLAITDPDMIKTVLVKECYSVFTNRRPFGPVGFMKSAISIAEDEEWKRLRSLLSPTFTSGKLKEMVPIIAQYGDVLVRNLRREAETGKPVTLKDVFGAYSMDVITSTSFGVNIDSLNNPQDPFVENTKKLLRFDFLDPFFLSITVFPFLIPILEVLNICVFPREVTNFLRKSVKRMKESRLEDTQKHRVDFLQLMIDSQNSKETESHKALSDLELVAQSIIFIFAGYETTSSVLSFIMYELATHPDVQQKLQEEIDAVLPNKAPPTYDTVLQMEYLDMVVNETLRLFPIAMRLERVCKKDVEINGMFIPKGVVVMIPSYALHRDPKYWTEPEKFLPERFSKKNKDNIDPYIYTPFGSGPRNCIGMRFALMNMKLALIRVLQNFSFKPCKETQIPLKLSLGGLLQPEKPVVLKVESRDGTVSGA
Chain of Cytochrome P450 1A2 (Homo sapiens) (P05177 whole entry, looked up): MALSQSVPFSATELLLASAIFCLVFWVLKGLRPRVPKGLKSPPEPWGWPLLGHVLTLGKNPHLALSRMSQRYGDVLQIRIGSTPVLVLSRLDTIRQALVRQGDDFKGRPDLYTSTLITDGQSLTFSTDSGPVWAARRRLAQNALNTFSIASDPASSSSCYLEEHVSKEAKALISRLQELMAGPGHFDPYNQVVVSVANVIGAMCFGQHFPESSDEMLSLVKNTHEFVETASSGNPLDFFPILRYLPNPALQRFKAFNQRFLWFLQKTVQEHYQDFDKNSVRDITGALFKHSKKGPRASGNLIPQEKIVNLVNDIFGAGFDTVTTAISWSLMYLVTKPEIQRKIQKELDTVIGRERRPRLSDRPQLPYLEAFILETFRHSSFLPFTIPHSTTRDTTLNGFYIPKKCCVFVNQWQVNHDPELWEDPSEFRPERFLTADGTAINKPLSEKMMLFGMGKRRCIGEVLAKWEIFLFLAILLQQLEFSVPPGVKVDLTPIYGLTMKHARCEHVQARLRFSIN
Chain of Cytochrome P450 2C19 (Homo sapiens) (P33261 whole entry, looked up): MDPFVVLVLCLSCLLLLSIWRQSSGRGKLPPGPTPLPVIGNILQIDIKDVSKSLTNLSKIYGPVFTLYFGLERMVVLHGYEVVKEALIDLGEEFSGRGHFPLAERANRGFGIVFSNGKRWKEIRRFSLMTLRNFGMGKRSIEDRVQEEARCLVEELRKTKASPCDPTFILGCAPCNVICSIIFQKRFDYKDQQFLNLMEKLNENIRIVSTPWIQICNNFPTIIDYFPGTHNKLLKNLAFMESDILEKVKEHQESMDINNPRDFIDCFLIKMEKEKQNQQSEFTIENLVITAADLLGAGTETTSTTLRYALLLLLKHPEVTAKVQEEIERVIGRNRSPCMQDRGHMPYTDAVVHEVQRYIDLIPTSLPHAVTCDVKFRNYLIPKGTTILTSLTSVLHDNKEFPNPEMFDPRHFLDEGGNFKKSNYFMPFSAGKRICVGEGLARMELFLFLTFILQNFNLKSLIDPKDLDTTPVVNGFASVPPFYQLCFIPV
Chain of Nuclear receptor subfamily 1 group I member 2 (Homo sapiens) (O75469 whole entry, looked up): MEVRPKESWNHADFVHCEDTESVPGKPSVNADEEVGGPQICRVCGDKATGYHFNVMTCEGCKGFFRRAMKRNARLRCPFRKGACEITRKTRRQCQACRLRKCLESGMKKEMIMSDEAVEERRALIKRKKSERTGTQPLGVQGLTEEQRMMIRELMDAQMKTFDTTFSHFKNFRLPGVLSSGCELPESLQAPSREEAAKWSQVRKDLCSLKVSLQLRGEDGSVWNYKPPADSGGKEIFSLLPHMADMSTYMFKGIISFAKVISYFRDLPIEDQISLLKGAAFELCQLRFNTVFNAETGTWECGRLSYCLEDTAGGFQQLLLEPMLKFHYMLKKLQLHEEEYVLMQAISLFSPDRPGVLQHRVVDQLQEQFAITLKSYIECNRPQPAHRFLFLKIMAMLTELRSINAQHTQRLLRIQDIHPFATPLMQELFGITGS

With `Nc1ccc(S(=O)(=O)O)c(N)c1`, the Potency result in assay [1], in assay [2], in assay [3], in assay [5], in [6] and in assay [8] was “inactive” each time. Also, the Potency entry in [10] and in assay [11] was “inactive” throughout. The outcome in [4] was inactive. For the same compound, the Potency in assay [7] is 31.7 µM (active); in assay [9], 22.4 µM (active).

As for `O=C(CS)OCCOC(=O)CS`, the Potency entry in assay [1], in assay [2], in assay [3], in [5], in [6] and in assay [12] was “inactive” each time. For the same compound, the Potency result in [7] and in assay [10] was “inactive” in each case. For the same compound, in assay [4], the result was inactive. Further, the Potency in [9] was 39.9 µM (active); in assay [11], 28.3 µM (active).

For `CC1(C)C2=CCCC(C)(C)[C@]23CC[C@H]1C3`, the Potency result in [1], in [2], in assay [3], in assay [5], in assay [12] and in assay [10] was “inactive” each time. Also, the compound was classed as inactive in assay [4]. The Potency in assay [6] was 54.5 µM (active); in assay [8], 79.6 µM (active); in assay [11] it was 35.6 µM (active).

As for `c1cc[c]([Bi]([c]2ccccc2)[c]2ccccc2)cc1`, the Potency result in assay [1], in [2], in assay [5] and in [9] was “inactive” throughout. For the same compound, the Potency was 61.1 µM (active) in assay [3]; 15.4 µM (active) in assay [6]; 0.283 µM (active) in assay [7]; 1 µM (active) in assay [8]; 2.24 µM (active) in [11]. In addition, in assay [4], the call was inactive.

`Cc1ccccc1N1C(=O)c2cc(S(N)(=O)=O)c(Cl)cc2NC1C` (centres undefined): the Potency result in assay [1], in assay [2], in [3], in assay [5], in assay [12] and in assay [7] was “inactive” in each case. Moreover, the Potency result in [9] and in assay [10] was “inactive” each time. Moreover, in [4], the compound was called inactive. For the same compound, the Potency in [6] was 5.31 µM (active).

As for `O=C(O)c1ccccc1NCCc1ccccc1`, the Potency entry in assay [1], in [2], in [3], in assay [5], in [7] and in assay [10] was “inactive” throughout. Further, in assay [11], the Potency entry was “inactive”. Besides, the result in assay [4] was inactive. The Potency was 23.7 µM (active) in assay [6] and 13.8 µM (active) in assay [8].

Turning to `CCOC(=N)CC(=O)OCC`, the Potency entry in assay [1], in assay [2], in assay [3], in [5], in [6] and in [7] was “inactive” throughout. For the same compound, the Potency entry in [8], in assay [10] and in assay [11] was “inactive” throughout. Further, the compound was called inactive in assay [4]. The Potency in assay [9] is 39.9 µM (active).

With `Nc1c(I)cc(I)c(C(=O)N(CCC(=O)O)c2ccccc2)c1I`, the Potency result in assay [1], in assay [2], in assay [3], in assay [5], in [12] and in [9] was “inactive” each time. Besides, the Potency result in [10] and in [11] was “inactive” in each case. Further, in [4], the outcome was inactive. The Potency in [6] was 26.6 µM (active).

For the compound `CN1C(=O)CC(C)(c2ccccc2)C1=O` (centres undefined), the Potency entry in assay [1], in assay [2], in [3], in [5], in assay [6] and in [7] was “inactive” throughout. Moreover, the Potency result in assay [8], in assay [9], in assay [10] and in [11] was “inactive” throughout. For the same compound, the outcome in assay [4] was inactive.

`CCC(C)=O`: the Potency result in assay [1], in assay [2], in [3], in assay [5], in [6] and in assay [12] was “inactive” throughout. The Potency result in [7], in assay [8] and in assay [11] was “inactive” in each case. Besides, in [4], the compound was called inactive.

For the origin of these results see PubChem BioAssay (Tox21).
